Sampled rows, rich in hits. Any-hit rate of the full collection: about 3.2%.
DYRK1A inh = rat Dyrk1A kinase inhibitors, primary screen, biochemical, single point, plate reader. AID 504441, 2011. hit rate 0.43% among 310,000. inhibition, % at 12.5 µM. Dual specificity tyrosine-phosphorylation-regulated kinase 1A (Rattus norvegicus), Q63470. ADP-Glo luminescence, NFATc1 peptide; in the data active = inhibition above about 50%;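 also: plate controls were vehicle with enzyme for no effect and no enzyme for full effect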
Rtt109 HAT inh = inhibitors of C. albicans Rtt109/Vps75 HAT, primary screen, biochemical, ThioGlo CoA-SH fluorescence, plate reader; inhibition, % at 34.9 µM; hit rate 0.16% among 330,000; purified Rtt109/Vps75, 4 h; Histone acetyltransferase RTT109 (Candida albicans (strain SC5314 / ATCC MYA-2876)), …;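 active = inhibition of at least 50% in every replicate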
Target sequence (Q5AAJ8 whole entry, looked up): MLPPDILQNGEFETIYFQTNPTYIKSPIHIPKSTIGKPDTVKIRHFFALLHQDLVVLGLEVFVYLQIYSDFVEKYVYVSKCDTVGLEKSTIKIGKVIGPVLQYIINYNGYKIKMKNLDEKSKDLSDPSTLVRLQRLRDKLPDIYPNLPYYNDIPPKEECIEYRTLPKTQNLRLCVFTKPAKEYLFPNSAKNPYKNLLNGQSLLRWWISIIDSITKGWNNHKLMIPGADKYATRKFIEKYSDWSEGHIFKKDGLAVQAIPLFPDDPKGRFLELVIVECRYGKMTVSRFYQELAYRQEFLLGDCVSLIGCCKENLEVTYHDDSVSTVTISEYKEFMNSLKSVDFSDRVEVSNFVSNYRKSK
SMARCA2 act = SMARCA2 (BRM) function activators, primary screen, cell-based, luminescence, high throughput; MG213 cells, MMTV-luciferase reporter, dexamethasone, overnight; activation, % at 9.1 µM; hit rate 1% among 370,000; in the data active = activation above about 7.8%;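 also: 0% = vehicle wells and 100% = reference activator wells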
dFosB activator = activators of delta FosB homodimer, primary screen, biochemical, fluorescence polarization, TAMRA-CDK5 oligo, single point | Protein FosB (Mus musculus), P13346 | hit rate 0.99% among 340,000 | AID 493131, 2011 | purified delta FosB; percent of positive-control signal above neutral wells | activation, % at 25 µM;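 active = mean activation above about 17%, with every replicate also reaching it, limit read from the data, passing the limit was not always enough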
esBAF inh = Bmi1 luciferase reporter increase in mESCs, primary screen, esBAF inhibitor project, mouse ES cells, Bmi1 luciferase knock-in, single point | 24 h; 100% = twice the neutral-well signal | reporter increase, % at 12.5 µM | hit rate 2% among 350,000 | AID 602393, 2012; in the data active = activation above about 40%;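 also: 0% = median of the plate's neutral control wells and 100% = double that signal; a rise in the Bmi1 reporter signal indicates esBAF inhibition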
CDK5 inh = inhibitors of human CDK5/p35 kinase, primary screen, biochemical, single concentration; Cyclin-dependent kinase 5 (Homo sapiens) + Cyclin-dependent kinase 5 activator 1 (Homo …; Recombinant CDK5/p35, ADP-Glo luminescence, 60 min; inhibition, % at 10 µM; hit rate 0.01% among 330,000; AID 488839, 2010;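 active = highest replicate inhibition of at least 50% and at least 75% of replicates reaching 50%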;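 also: plate controls were DMSO neutral control for no effect and GW8510 at 10 µM for full effect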
SMARCA2 act conf = SMARCA2 (BRM) function activators, confirmation, cell-based, luminescence, triplicate | shares compounds with SMARCA2 act | activation, % at 9.1 µM | hit rate 30% among 3,500 | MG213 cells, MMTV-luciferase with dexamethasone, overnight; MG213 cells expressing E1A, Rb sequestered; DMSO wells 0%, reference activator 100%;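 active = activation above its plate's cutoff, the mean activation of tested wells plus 3 SD, cut at about 7.9% in these data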
GAL4-VP16 Luc = GAL4-VP16 luciferase reporter activation, counter-screen for SMARCA2 (BRM) activator project, cell-based, pG5luc, luminescence, high throughput. activation, % at 9.1 µM. HEK293 GAL4-VP16 pG5luc reporter; scaled: DMSO wells 0%, SAHA wells 100%. hit rate 41% among 3,500. AID 686939, 2013. shares compounds with SMARCA2 act;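 active = activation above the solvent-only control well mean plus 3 SD, averaged across control plates, cut at about 5.2% in these data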
* marks the source's active call; other numbers are inactive results.

For Cc1ccc(NC(=S)NC2CC3CCCC(C2)N3Cc2ccco2)cc1 (configuration not stated) the results were DYRK1A inh -2, Rtt109 HAT inh 8, SMARCA2 act 10*, dFosB activator -2, esBAF inh 7, CDK5 inh 0, SMARCA2 act conf -2 and GAL4-VP16 Luc 2.
C[C@@H]1CN([C@H](C)CO)C(=O)c2cc(NC(=O)c3ccncc3)ccc2O[C@@H]1CN(C)Cc1ccccc1 was read as esBAF inh -5.
`Cc1ccc(O)c(NC(=O)CN(C)S(=O)(=O)c2ccc(Cl)cc2)c1` gave DYRK1A inh 1, Rtt109 HAT inh 0, SMARCA2 act 11*, dFosB activator 8, esBAF inh 4, CDK5 inh 1, SMARCA2 act conf 1 and GAL4-VP16 Luc 1.
`O=C(CNC(=O)c1cccc(Cl)c1)Nc1ccc(F)c(F)c1F` gave DYRK1A inh -1, Rtt109 HAT inh 4, SMARCA2 act -1, dFosB activator -2, esBAF inh -6 and CDK5 inh 1.
`N#Cc1cc2c(nc1SCc1ccncc1)CCC2` gave DYRK1A inh 1, Rtt109 HAT inh -9, SMARCA2 act 12*, dFosB activator -12, esBAF inh 44*, CDK5 inh 2, SMARCA2 act conf 3 and GAL4-VP16 Luc 5.
Screening CCCNC(=O)C[C@H]1CC[C@@H]2[C@H](COC[C@H](O)CN2C(=O)Nc2ccccc2OC)O1 returned esBAF inh -14.
For Cc1nc(N2CCOCC2)nc(Oc2ccccc2)c1[N+](=O)[O-] the results were DYRK1A inh 9, Rtt109 HAT inh 5, SMARCA2 act 11*, dFosB activator -4, CDK5 inh 0, SMARCA2 act conf 1 and GAL4-VP16 Luc -2.
For O=C(Cn1cnc2c(NCc3ccccc3)ncnc21)NCC1CCCO1 (configuration not stated) the results were Rtt109 HAT inh 3, SMARCA2 act -2, dFosB activator -1, esBAF inh -9 and CDK5 inh 0.
For CC(C)[C@H](N)C(=O)N[C@H]1CCC2C3CC=C4C[C@@H](O)CC[C@]4(C)C3CC[C@@]21C (some centres not stated) the results were SMARCA2 act 19*, esBAF inh -67, SMARCA2 act conf 44* and GAL4-VP16 Luc 2.
`CCCNC(=O)[C@H]1[C@H](CO)[C@H]2Cn3c(ccc(-c4ccccc4)c3=O)[C@H]2N1CC` gave esBAF inh 3.
`CC(=O)Nc1sc(NC(=O)c2ccc([N+](=O)[O-])cc2)nc1-c1cccs1` gave Rtt109 HAT inh 3, SMARCA2 act 9.4*, dFosB activator 5, CDK5 inh 0, SMARCA2 act conf -5 and GAL4-VP16 Luc 0.
Screening C=CCNC(=O)c1c(Br)cnn1-c1ccc(C)cc1 returned DYRK1A inh -1, Rtt109 HAT inh -9, SMARCA2 act 9.2*, dFosB activator -14, CDK5 inh -4, SMARCA2 act conf 11* and GAL4-VP16 Luc 11*.

Screening results (PubChem)
